# According to PubChem BioAssay AID624115 (Johns Hopkins Ion Channel Center, 2012):
# Among all 4,000 compounds or so, about 350 (8.8%) were called active.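 How the source made its calls: active means calcium fluorescence ratio at least three times the spread of buffer wells, meaning a non-specific response in parental cells; inactive means the rest.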 Shown is part of a subset that was picked to be rich in actives.
# Experiment: calcium response in parental HEK293 cells, primary screen, counter-screen for MrgX1 agonist project, cell-based, Fluo-4 calcium flux, duplicate, agonist mode (AID 624115)
# Details: parental HEK293, Fluo-4 calcium fluorescence (FDSS), at 10 µM; hits give high values
row,Compound,fluorescence ratio F(max-min)/F0
1,O=C(CCN1CCCCC1)NCC(=O)Nc1ccc(Br)cc1C(=O)c1ccccc1,inactive
2,C=CCN1C(=O)C2(C(C(=O)OCC)=C(N)Oc3c2c(=O)oc2ccccc32)c2ccccc21 (stereo not given),inactive
3,CCCCCn1c(=O)c(C(=O)NCc2ccccc2)c(O)c2ccccc21,inactive
4,CCCCC(=O)N/N=C/c1c(O)n(CC)c(=S)n(CC)c1=O,78.9 (active)
5,COc1ccc(S(=O)(=O)NCc2ccc(C(=O)N3CCC4(CC3)OCCO4)cc2)cc1,inactive
